Screens deposited in PubChem BioAssay by several laboratories.
Compounds with a hit are over-represented: about 2.8% of the library has one in this group of screens.
PP5 primary = PP5 phosphatase inhibitors, primary screen, biochemical, fluorescence; Serine/threonine-protein phosphatase 5 (Homo sapiens), P53041; purified PP5c, OMFP substrate fluorescence; inhibition, % at 6.7 µM; 320,000 compounds, 0.18% hits; AID 1987, 2009;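 active = inhibition above the campaign's mean inhibition across all tested compounds plus 3 SD, cut at about 9.5% in these data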;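 also: 0% = DMSO only and 100% = 100 µM cantharidin control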
PP1 inh = PP1-alpha phosphatase inhibitors, primary screen, counter-screen for PP5 inhibitor project, biochemical, fluorescence, OMFP substrate, single point. purified PP1alpha. 320,000 compounds, 0.9% hits. Serine/threonine-protein phosphatase PP1-alpha catalytic subunit (Homo sapiens), P62136. inhibition, % at 6.7 µM;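 active = inhibition above the mean inhibition of all tested compounds plus 3 SD, computed separately for each screening campaign, cut at about 15% in these data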
PG9 binder = binders of HIV-1 gp120 antibody PG9, primary screen, biochemical, TR-FRET. inhibition, % at 6.7 µM. TR-FRET gp120-PG9 antibody binding. HIV-1 gp120 / PG9 antibody interaction. 360,000 compounds, 0.43% hits; in the data active = inhibition above about 8.5%
KLK7 zymogen act = proKLK7 zymogen activators, primary screen, biochemical, fluorescence intensity; Kallikrein-7 (Homo sapiens), P49862; purified proKLK7, EDANS-DABCYL substrate fluorescence; 100% is mature enzyme control, 0% vehicle; activation, % at 7 µM; 370,000 compounds, 0.9% hits;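 active = activation above the mean of all tested compounds plus 3 SD, computed per campaign excluding outliers beyond control limits, cut at about 13% in these data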
NR1D1 modulator = modulators of Rev-erb alpha DNA binding, primary screen, biochemical, FITC-DNA, fluorescence polarization, uHTS; Nuclear receptor subfamily 1 group D member 1 (Homo sapiens), P20393; Rev-erbα–FITC-DNA binding, 90 min; activity, % at 10 µM; 370,000 compounds, 0.79% hits; AID 1259318, 2017;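 active = activity above about 14%, limit read from the data; passing the limit was not always enough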;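 also: 0% = DMSO wells with 35 nM protein and 100% = DMSO wells with 750 nM protein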
Target sequence (P20393 whole entry, looked up): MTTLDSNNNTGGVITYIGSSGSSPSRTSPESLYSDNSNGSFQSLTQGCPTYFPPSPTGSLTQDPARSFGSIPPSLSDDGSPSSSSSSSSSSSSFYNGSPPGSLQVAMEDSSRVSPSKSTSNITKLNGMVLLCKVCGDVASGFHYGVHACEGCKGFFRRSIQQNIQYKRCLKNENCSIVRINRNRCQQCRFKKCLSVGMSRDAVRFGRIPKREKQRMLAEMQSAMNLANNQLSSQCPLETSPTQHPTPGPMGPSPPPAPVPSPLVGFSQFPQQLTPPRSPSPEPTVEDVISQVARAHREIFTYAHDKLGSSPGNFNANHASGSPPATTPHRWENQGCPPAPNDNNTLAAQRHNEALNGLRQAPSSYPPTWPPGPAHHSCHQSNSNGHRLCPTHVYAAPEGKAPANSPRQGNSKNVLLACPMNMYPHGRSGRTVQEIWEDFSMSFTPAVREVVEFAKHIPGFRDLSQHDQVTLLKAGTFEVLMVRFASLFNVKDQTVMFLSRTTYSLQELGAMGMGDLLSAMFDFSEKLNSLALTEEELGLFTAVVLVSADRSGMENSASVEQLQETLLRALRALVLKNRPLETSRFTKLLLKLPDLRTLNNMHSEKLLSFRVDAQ
JMJD2C inh = inhibitors of GASC-1 histone demethylase, primary screen, biochemical, fluorescence, DELFIA europium. Lysine-specific demethylase 4C (Homo sapiens), Q9H3R0. GST-JMJD2C(1-420) H3K9me3 demethylation. inhibition, % at 2.35 µM. 330,000 compounds, 0.069% hits. AID 2099, 2009;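 active = more than half of a compound's replicate wells show inhibition beyond 50%, single wells judged on their own value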;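 also: signal counts dimethyl H3K9 product captured on neutravidin plate; 0% = median of DMSO wells and 100% = 0.3 times that DMSO median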
PG9 bind confirm = binders of anti-gp120 antibody PG9, confirmation, biochemical, TR-FRET | shares compounds with PG9 binder | TR-FRET PG9 antibody binding | inhibition, % at 6.7 µM | 1,500 compounds, 90% hits; in the data active = inhibition above about 9%
PGV04 counter = binders of control antibody PGV04, counter-screen for PG9 antibody binder project, biochemical, TR-FRET, distinct HIV envelope site | shares compounds with PG9 binder | TR-FRET PGV04 antibody-gp120 binding | inhibition, % at 6.7 µM | 1,500 compounds, 95% hits; in the data active = inhibition above about 9.5%
proKLK7 act conf = proKLK7 zymogen activators, confirmation, biochemical, fluorescence intensity, triplicate. shares compounds with KLK7 zymogen act. purified proKLK7, EDANS-DABCYL substrate fluorescence; scaled: vehicle 0, mature enzyme 100. activation, % at 7 µM. 3,200 compounds, 68% hits. AID 686949, 2013;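 active = activation, as change over the incubation, above the mean of all tested compounds plus 3 SD, cut at about 13% in these data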
EDANS interfere = EDANS-DABCYL substrate optical interference, artefact control for kallikrein-7 zymogen activator project, biochemical, fluorescence intensity, high throughput; shares compounds with KLK7 zymogen act; no enzyme, 4 h; solvent 0%, active enzyme control 100%; activation, % at 7 µM; 3,200 compounds, 80% hits; AID 686952, 2013;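 active = activation above the all-compound mean plus 3 SD, ignoring values outside control-based bounds, cut at about 4.8% in these data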;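 also: value is the 4 h activation minus the activation read at time zero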
EDANS interf = EDANS fluorescence interference in dose response, no enzyme; EDANS-DABCYL peptide fluorescence interference; 250 compounds, 20% hits; shares compounds with KLK7 zymogen act; EC50, µM;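 active = compounds that raise the fluorescence signal in this interference counterscreen, with EC50 at or below 10 µM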;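 also: intact quenched peptide substrate alone read at 355 nm excitation and 520 nm emission; signal is fluorescence gain from T0 to T4 after four hours at room temperature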
Rev-erbA confirm = modulators of Rev-erb alpha DNA binding, confirmation, biochemical, FITC-DNA, fluorescence polarization, single point; shares compounds with NR1D1 modulator; 90 min; activation, % at 25 µM; 3,000 compounds, 61% hits; AID 1259319, 2017;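 active = activation at or above a set limit, or at least 3 SD above the negative control mean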;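 also: 0% = 35 nM protein with DMSO and 100% = 750 nM protein high control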
An asterisk follows results filed as active; · = no result shown.

SMILES | PP5 primary | PP1 inh | PG9 binder | KLK7 zymogen act | NR1D1 modulator | JMJD2C inh | proKLK7 act conf | EDANS interfere | others
CNC(C#Cc1ccccc1)c1ccccc1C(F)(F)F (stereo not drawn) | · | · | · | · | 2.1 | · | · | ·
Cc1ccc(S(=O)(=O)NC(C(=O)Oc2ccc3c(C)c(Cl)c(=O)oc3c2)c2ccccc2)cc1 (stereo not drawn) | 4.5 | -1.4 | -0.6 | 54.8* | -3.3 | -0.2 | 69.0* | 78.1*
COC(=O)C[C@@H]1CC[C@H]2[C@H](COc3ccc(NC(=O)Nc4ccc(Cl)cc4)cc3C(=O)N2C)O1 | · | · | · | 0.1 | 6.3 | · | · | ·
CC1CC(Nc2cccc(O)c2)=CC(=O)O1 (stereo not drawn) | 2.3 | 8.7 | -0.2 | 13.4* | 6.1 | 2.7 | 0.8 | 0.3
Cc1ccc2nc(NCCCO)nc(-c3ccccc3)c2c1 | 1.3 | 4.3 | 1.8 | -0.4 | 1.8 | 22.0 | · | ·
CCOc1ccc(/C=C(\C)C(=O)c2c(C)cc(C)[nH]c2=O)cc1 | -0.3 | -0.2 | -2.5 | 27.8* | 5.6 | 11.4 | -0.2 | 0.1
CN(C)CCNC(=O)c1ccc2c(c1)N(Cc1ccc(F)cc1)CCS2 | -0.9 | 0.3 | -0.2 | 61.5* | -3.4 | 0.2 | -24.6 | -21.6
CCOC(=O)c1sc2nc(C)nc(NCCc3ccc(S(N)(=O)=O)cc3)c2c1C | 0.3 | -2.9 | 17.6* | 0.1 | 39.6* | -8.5 | · | · | PG9 bind confirm=26.9*;PGV04 counter=47.5*;Rev-erbA confirm=16.1
COc1ccc2nc(C)cc(N/N=C/c3cccc(OC)c3O)c2c1 | 1.1 | 1.2 | -8.8 | 0.0 | 2.9 | 1.7 | · | ·
N#Cc1cc2ccc(N3CCOCC3)cc2cc1C#N | 1.7 | -0.6 | -0.5 | 33.6* | -1.6 | · | -88.5 | -48.2
COC(=O)[C@]12C[C@H](CC(=O)N3CCOCC3)C(=O)N(Cc3ccc(Cl)cc3Cl)C1=C[C@H](C(C)(C)C)O[C@@H]2C | · | · | · | 0.1 | 6.1 | · | · | ·
COC(=O)[C@]12C[C@H](CC(=O)NCc3cccs3)C(=O)N(Cc3ccc(Cl)cc3Cl)C1=C[C@H](C(C)C)O[C@@H]2C1CC1 | · | · | · | -0.2 | 6.1 | · | · | ·
CC(=O)Nc1nc(C)c(-c2csc(Nc3cccc([N+](=O)[O-])c3)n2)s1 | 3.8 | 11.2 | -1.0 | 0.3 | 5.7 | 10.4 | · | ·
COC1=C[C@H](C(=O)NCc2ccc(Br)cc2)C(C)C(c2ccccc2)CC1=O (stereo partly drawn) | · | · | · | -0.3 | 11.7 | · | · | ·
CN(C)/C=N/c1nc2nccc(-c3cccc(Cl)c3)n2n1 | -0.9 | 0.9 | 1.1 | 14.6* | -1.9 | 10.4 | 34.0* | 45.4*
COC(=O)[C@@H]1[C@H](O[Si](C)(C)C(C)(C)C)C2OC2C[C@H]1S(=O)(=O)c1ccccc1 (stereo partly drawn) | · | · | · | · | -7.3 | · | · | ·
COC(=O)Cc1c(C)c2ccc(OC(C)C)cc2oc1=O | -1.5 | -2.4 | -0.2 | 7.7 | -0.9 | 1.9 | · | ·
COC(=O)Cc1c(C)c2ccc(OC3CCCCC3=O)cc2oc1=O (stereo not drawn) | · | · | -0.2 | 3.7 | -0.4 | 5.0 | · | ·
Cc1nccc(-c2sc(-c3cccs3)nc2C)n1 | 4.3 | -0.9 | -3.1 | 41.1* | -1.1 | -0.4 | 20.3* | 20.9*
COc1cc2c(c(OC)c1)C(=O)O[C@H](C)C[C@@H]1O[C@H]1CCCCC(=O)C2 | · | · | · | 0.6 | 8.7 | · | · | ·
O=C(C[C@H]1C[C@H](C(=O)N2CCCCC2)[C@@]2(CCc3ccccc3)c3[nH]c4cc(-c5ccco5)ccc4c3CCN2C1=O)NCCN1CCOCC1 | · | · | 0.4 | 21.6* | 0.7 | · | 17.2* | 5.7* | EDANS interf=8.64*
O=C(/C=C/c1ccc([N+](=O)[O-])cc1)NCCc1ccccc1 | 2.6 | -1.4 | -3.6 | -0.7 | -4.4 | 5.5 | · | ·
CC(C)(C)OC(=O)N1CCC(N[C@@H](Cc2ccccc2)C(=O)NCC(c2ccccc2)c2ccccc2)(C(=O)NC2CCCCC2)CC1 | · | · | · | · | 4.0 | · | · | ·
COc1ccccc1N1CCN(S(=O)(=O)c2ccc3c(c2)n(C)c(=O)c(=O)n3C)CC1 | · | · | · | -0.2 | 4.9 | · | · | ·
Cc1ccc(S(=O)(=O)NCCC(=O)Oc2ccc3ccc(=O)oc3c2)cc1 | -4.3 | 1.0 | -1.3 | 48.6* | -10.3 | 35.4 | 612.9* | 625.5*
CCOc1cc(C2C3=C(CCCC3=O)N(CCC(=O)O)C3=C2C(=O)CCC3)ccc1OS(=O)(=O)c1ccc(C)cc1 | 0.6 | 2.0 | -1.5 | 19.8* | -2.4 | -23.3 | 29.8* | 32.0*
CCc1ccc(-n2ncc(Cl)c(Oc3ccc(OC)cc3)c2=O)cc1 | · | · | · | · | 1.1 | · | · | ·
O=C(NCCO)Nc1ccc2nsnc2c1 | 0.1 | -2.1 | 0.2 | 21.9* | -0.1 | -2.9 | 39.8* | 40.7*
CCOC(=O)C1CCN(S(=O)(=O)c2cccc(-c3cn4cccnc4n3)c2)CC1 | 1.2 | 1.1 | 2.9 | 27.2* | -2.6 | 0.8 | 26.1* | -15.5 | EDANS interf=>69.5
